Measurements published in PubChem BioAssay (NCATS).
Where “and” joins values, the source holds several entries; their conditions need not be identical. Equal entries are not always repeated. Records with an inconclusive call do not appear. Calls of active or inactive are those of the source. The call rests on the fitted dose curve; in most records, active means well fitted curve in the direction sought with a large enough effect; inconclusive means small, poorly fitted or top-dose-only effect, or another doubt; inactive means no such curve, though single readings can be large; an effect the other way counts as inactive or inconclusive.

Columns and labels:
[1] = Viability qHTS for spleen associated tyrosine kinase inhibitor (SYKi) naive MV4-11 cells (AID 1963823); further: nearly all actives have a fitted effect of over 40% in size
In short: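 Cells: MV4-11, SYK inhibitor naive, 500 per well. Treatment: library compounds, 72 hr, 37 C, 5% CO2. Read-out: CellTiter-Glo luminescence after 10 min RT.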

[2] = Viability qHTS for spleen associated tyrosine kinase inhibitor (SYKi) drug resistant MV4-11 cells (AID 1963824); further: nearly all actives have a fitted effect of over 35% in size
In short: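 SYK inhibitor-resistant MV4-11 AML cells, 500 per well, added to predispensed compounds and incubated 72 hr at 37 C, 5% CO2. Viability measured by CellTiter-Glo luminescence after 10 min at room temperature.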

[3] = Quantitative highthroughput screen to assess conditional lethalithy of NOMO1 cells grown in RPMI1640 with untreated serum (RPMI+s) (AID 1963876); further: nearly all actives have a fitted effect of over 35% in size;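 on Viability: 100% = DMSO wells and 0% = empty wells without cells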
In short: (§1)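 Each medium arm—HPLM with 10% dialyzed FBS, or RPMI1640 with 5 mM glucose and 10% untreated or dialyzed FBS—was screened against an 11-point, 3-fold compound titration for 48 h at 37 °C, with CellTiter-Glo luminescence as endpoint.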

[4] = Quantitative highthroughput screen to assess conditional lethalithy of NOMO1 cells grown in RPMI1640 with dialyzed fetal bovine serum (RPMI+ds) (AID 1963877); further: nearly all actives have a fitted effect of over 30% in size;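 on Viability: series mostly up to about 46 µM; 100% = DMSO control wells and 0% = empty wells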
In short: as §1

[5] = Quantitative highthroughput screen to assess conditional lethalithy of SEM cells grown in Human Plasma-Like Medium with dialyzed fetal bovine serum (HPLM+ds) (AID 1963882); further: nearly all actives have a fitted effect of over 35% in size; on Viability: series mostly up to about 46 µM
In short: as §1

[6] = Quantitative highthroughput screen to assess conditional lethalithy of SEM cells grown in RPMI1640 with unreated serum (RPMI+s) (AID 1963883); further: nearly all actives have a fitted effect of over 35% in size;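 on Viability: 100% = DMSO wells and 0% = empty wells without cells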
In short: as §1

[7] = Quantitative highthroughput screen to assess conditional lethalithy of SEM cells grown in RPMI1640 with dialyzed fetal bovine serum (RPMI+ds) (AID 1963884); further: nearly all actives have a fitted effect of over 35% in size;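 on Viability: series mostly up to about 46 µM; 100% = DMSO control wells and 0% = empty wells without cells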
In short: as §1

[8] = Cellular viability qHTS for adrenocortical cancer (ACC) cell line SW-13 (AID 1963989); conditions: SW-13 ACC cells viability, CellTiter-Glo, 48 h; activity (max response): active compounds read low; further: nearly all actives have a fitted effect of over 65% in size;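 on activity (max response): cells grown in serum-free medium with ITS supplement; on the % scale 0 is the no-effect control and ±100 the full control effect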
In short: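 Compound titrations (up to 46 uM final, in DMSO) were applied to SW-13 cells for 48 h at 37C/5% CO2. Reading used CellTiter-Glo after 20 min at room temperature; fitted curves yielded IC50 and efficacy.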

[9] = Cellular viability qHTS for adrenocortical cancer (ACC) cell line NCI-H295R (AID 1963990); further: nearly all actives have a fitted effect of over 60% in size
In short: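 Readout: CellTiter-Glo luminescence, 20 min RT. Exposure: 48 h, 37C/5% CO2. Cells: NCI-H295R, ITS-DMEM serum-free. Range: up to 46 uM. Analysis: 4PL fit, IC50 plus efficacy.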

[10] = Quantitative highthroughput screen to assess conditional lethalithy of P12 Ichikawa cells grown in RPMI1640 with untreated serum (RPMI+s) (AID 1963881); conditions: Potency: viability; further: nearly all actives have a fitted effect of over 35% in size;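 on Viability: series mostly up to about 46 µM; 100% = DMSO wells and 0% = empty wells without cells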
In short: as §1

[11] = Quantitative highthroughput screen to assess conditional lethalithy of P12 Ichikawa cells grown in RPMI1640 with dialyzed fetal bovine serum (RPMI+ds) (AID 1963880); conditions: Potency: P12-Ichikawa viability; further: nearly all actives have a fitted effect of over 35% in size;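 on Viability: 100% = DMSO wells and 0% = empty wells on each plate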
In short: as §1

[12] = Quantitative highthroughput screen to assess conditional lethalithy of P12 Ichikawa cells grown in Human Plasma-Like Medium with dialyzed fetal bovine serum (HPLM+ds) (AID 1963879); conditions: Potency: viability; further: nearly all actives have a fitted effect of over 35% in size; on Viability: series mostly up to about 46 µM
In short: as §1

[13] = Quantitative highthroughput screen to assess conditional lethalithy of NOMO1 cells grown in Human Plasma-Like Medium with dialyzed fetal bovine serum (HPLM+ds) (AID 1963878); further: nearly all actives have a fitted effect of over 35% in size
In short: as §1
Potency means the concentration at half of the fitted maximal effect.

CNC(=O)c1nn(C)c2c1C(C)(C)Cc1cnc(Nc3ccc(N4CCN(C)CC4)cc3)nc1-2
active: Potency [1] 51.7 nM and 74.2 nM | Potency [2] 82 nM and 209 nM | Potency [3] 16.6 µM | Potency [4] 14.8 µM | Potency [5] 0.264 µM | Potency [6] 0.372 µM | Potency [7] 0.418 µM | Potency [8] 5.01 µM | Potency [9] 14.1 µM

Cn1c(=O)c(-c2c(Cl)cccc2Cl)cc2cnc(Nc3cccc(C(=O)O)c3)nc21
inactive: Potency [3] | Potency [4] | Potency [10] | Potency [9]
active: Potency [1] 0.662 µM | Potency [2] 0.259 µM | Potency [6] 14.8 µM

Cc1ccccc1C(=O)c1ccc(Nc2ccc(Br)cc2N)cc1Cl
inactive: Potency [3]
active: Potency [1] 11.8 µM and 13 µM | Potency [2] 16.6 µM and 18.4 µM | Potency [4] 20.9 µM | Potency [9] 31.6 µM

C[C@@H]1COC(Nc2ccc3ncnc(Nc4ccc(OCc5nccs5)c(Cl)c4)c3c2)=N1
active: Potency [1] 4.11 µM | Potency [2] 2.91 µM | Potency [11] 18.7 µM | Potency [8] 15.8 µM
inactive: Potency [3] | Potency [4]

NNC(=O)c1ccncc1
inactive: Potency [1] | Potency [2] | Potency [3] | Potency [4] | Potency [5] | Potency [6] | activity (max response) [8] 13.1% and -0.369% | Potency [9]
active: Potency [12] 16.6 µM

CCCCCCNC(=O)n1cc(F)c(=O)[nH]c1=O
inactive: Potency [3] | Potency [5] | activity (max response) [8] 8.7% and -4.78% | Potency [9]
active: Potency [1] 1.05 µM | Potency [2] 0.934 µM | Potency [4] 9.35 µM | Potency [6] 16.6 µM

CC[C@@H]1C(=O)N(C)c2cnc(Nc3ccc(C(=O)NC4CCC(N5CCN(CC6CC6)CC5)CC4)cc3OC)nc2N1C(C)C (stereo partly specified)
active: Potency [1] 0.0206 µM | Potency [2] 23.1 nM and 9.2 nM and 16.6 nM | Potency [3] 0.0935 µM | Potency [4] 0.0743 µM | Potency [12] 0.0332 µM | Potency [10] 0.0743 µM | Potency [6] 0.0833 µM | Potency [7] 0.059 µM | Potency [8] 0.0501 µM | Potency [9] 1.41 µM

Cc1ccc(S(=O)(=O)Nc2nc3ccccc3nc2Nc2ccc3nsnc3c2)cc1
active: Potency [1] 10.3 µM | Potency [2] 8.2 µM | Potency [3] 1.15 µM | Potency [4] 1.62 µM | Potency [12] 5.75 µM | Potency [10] 4.07 µM | Potency [5] 7.24 µM | Potency [7] 4.07 µM
inactive: activity (max response) [8] 0.221% | Potency [9]

Cc1cc2c(s1)Nc1ccccc1N=C2N1CCN(C)CC1
inactive: Potency [3] | Potency [4] | Potency [11] | Potency [10] | Potency [5] | Potency [6] | activity (max response) [8] -7.86%
active: Potency [1] 20.6 µM | Potency [2] 23.1 µM

CCCc1cc(C(N)=S)ccn1
inactive: Potency [1] | Potency [2] | Potency [3] | Potency [4] | Potency [12] | Potency [11] | Potency [5] | Potency [6] | Potency [7] | Potency [9]

Cc1cnc(-c2cnc(NCCNc3ccc(C#N)cn3)nc2-c2ccc(Cl)cc2Cl)[nH]1
active: Potency [1] 14.6 µM | Potency [2] 13 µM
inactive: Potency [3] | Potency [4] | activity (max response) [8] 4.03% | Potency [9]

CCOC(=O)c1ccc(OC(=O)CCCCCN=C(N)N)cc1
inactive: Potency [1] | Potency [2] | activity (max response) [8] 3.73% | Potency [9]
active: Potency [3] 3.32 µM | Potency [4] 3.32 µM | Potency [12] 1.87 µM | Potency [10] 7.43 µM

COc1ccc(-c2nc(N3CCOCC3)c3sc(CN(C)c4ncc(C(=O)NO)cn4)cc3n2)cn1
active: Potency [1] 0.0148 µM | Potency [2] 0.0093 µM | Potency [3] 0.0209 µM | Potency [4] 0.0235 µM | Potency [11] 0.0235 µM | Potency [10] 0.0187 µM | Potency [5] 0.0118 µM | Potency [6] 0.0074 µM | Potency [7] 0.0132 µM | Potency [8] 0.355 µM

COc1ccc(C2CC(c3ccccc3)=NN2c2ccc(S(N)(=O)=O)cc2)cc1 (stereo unspecified)
active: Potency [1] 20.9 µM | Potency [2] 18.6 µM | Potency [3] 4.18 µM | Potency [13] 2.64 µM | Potency [12] 6.62 µM | Potency [11] 3.72 µM | Potency [10] 4.18 µM | Potency [5] 2.35 µM | Potency [6] 1.18 µM | Potency [7] 1.66 µM

Cc1ccc(-c2ncn(-c3ccc(Nc4nccc(-c5cccc(N6CCOCC6)c5)n4)cc3)n2)cn1
active: Potency [1] 2.35 µM | Potency [2] 2.35 µM | Potency [3] 0.372 µM | Potency [4] 0.372 µM | Potency [12] 0.296 µM | Potency [10] 0.296 µM | Potency [5] 0.235 µM | Potency [6] 0.118 µM
inactive: activity (max response) [8] 11.5%

CC(C)(C)c1nc(-c2cccc(NS(=O)(=O)c3c(F)cccc3F)c2F)c(-c2ccnc(N)n2)s1
active: Potency [1] 1.84 µM | Potency [2] 16.6 µM | Potency [3] 11.8 µM | Potency [13] 2.96 µM | Potency [11] 0.743 µM | Potency [10] 2.96 µM | Potency [6] 2.64 µM
inactive: Potency [12] | Potency [5] | Potency [7]
